Among the test systems are NCI-H23 lung; NCI-H322M lung; HOP-62 NSCLC; NCI-H460 lung; HOP-92 NSCLC; NCI-H522 lung; A549/ATCC NSCLC; 786-0 renal; COLO 205 colon; DU-145 prostate; K-562 leukemia; MALME-3M melanoma; MDA-MB-231 breast; RXF 393 renal; SF-268 CNS; SF-295 CNS; SF-539 CNS; UACC-257 melanoma; M14 melanoma; HCT-15 colon.
Common to all, as to assay: NCI-60 one-dose screen, 48 h (100 = growth as untreated, 0 = no growth, -100 = all killed)
Common to all, as to conditions: 10 µM unless noted

Drawing on PubChem BioAssay (NCI), this text covers growth for seven compounds.

SMILES strings stand for the structures. The panel holds about 83,000 compounds, 20% with a hit somewhere; the sample as a whole holds those more often.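 Each cell line was grown in a 96-well plate and treated with one concentration of compound for 48 hours. Values below 10 were considered active.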 Unmarked numbers belong to inactive results. Calls of active or inactive are those of the source.

Take `CCOC(=O)c1cc2c(n1Cc1ccccc1OC)-c1oncc1CCC2`: the growth with NCI-H23 lung was 45.3%; in the assay with NCI-H322M lung it was 86%; with HOP-62 NSCLC it was 45.3%; in the assay on NCI-H460 lung, 18.4%; in the assay on HOP-92 NSCLC it was 57%; in the assay with NCI-H522 lung, 19.2%. Moreover, the growth is 36.6% with A549/ATCC NSCLC; 49.6% in the assay with 786-0 renal; 2.53% (active) with COLO 205 colon; 33.2% with DU-145 prostate; 10.5% in the assay with K-562 leukemia; 20.7% with MALME-3M melanoma. In addition, the growth was 53% in the assay with MDA-MB-231 breast; 5.36% (active) with RXF 393 renal; 57.6% in the assay with SF-268 CNS; 17% in the assay on SF-295 CNS; 3.92% (active) in the assay with SF-539 CNS; 50.4% with UACC-257 melanoma. In addition, the results for the growth with M14 melanoma and in the assay with HCT-15 colon were 35% and 30.9%, respectively.
Turning to `O=C(COc1cc(O)c2c(=O)cc(-c3ccccc3)oc2c1)Nc1ccccc1C(F)(F)F`, the growth in the assay on NCI-H23 lung was 46.1%; with NCI-H322M lung, 62.2%; in the assay on HOP-62 NSCLC, 16.2%; with NCI-H460 lung, -42.5% (active); with HOP-92 NSCLC, 51.6%; in the assay with NCI-H522 lung it was 46.6%. Moreover, the growth in the assay with A549/ATCC NSCLC was 0.206% (active); in the assay on 786-0 renal it was 7.11% (active); with COLO 205 colon it was 60.1%; with DU-145 prostate, 52.7%; with K-562 leukemia it was 49.2%; in the assay with MALME-3M melanoma, 54.3%. For the same compound, the growth was 9.62% (active) in the assay with MDA-MB-231 breast; 63.4% in the assay with RXF 393 renal; 63.5% with SF-268 CNS; 34.6% in the assay on SF-295 CNS; 35.2% in the assay with SF-539 CNS; 73.4% in the assay with UACC-257 melanoma. The figures for the growth in the assay with M14 melanoma and in the assay on HCT-15 colon were 70.6% and 53.4%, respectively.
Take `COc1ccc(C2C3=C(COC3=O)N(CCO)c3cc4c(cc32)CCC4)cc1OC` (stereo not given): the growth is 29.8% in the assay on NCI-H23 lung; 35.3% in the assay with NCI-H322M lung; 31.6% with HOP-62 NSCLC; -15.1% (active) in the assay with NCI-H460 lung; 91.9% with HOP-92 NSCLC; -33.7% (active) in the assay on NCI-H522 lung. The growth with A549/ATCC NSCLC is 19.5%; in the assay with 786-0 renal it was 26.7%; in the assay on COLO 205 colon it was 14.9%; in the assay on DU-145 prostate, -28.1% (active); in the assay on K-562 leukemia, 14.7%; with MALME-3M melanoma, 42.8%. For the same compound, the growth in the assay on MDA-MB-231 breast was 24.7%; with RXF 393 renal, -42.7% (active); in the assay on SF-268 CNS, 49.1%; with SF-295 CNS, -2.08% (active); in the assay with SF-539 CNS, -20.4% (active); in the assay on UACC-257 melanoma, 43.6%. In addition, the values for the growth with M14 melanoma and in the assay on HCT-15 colon were -18.4% (active) and 21.8%, respectively.
Take `COC(=O)/C(CCC=C(C)C)=C1\[C@@H](OC(C)=O)C[C@@]2(C)[C@H]1CC(=O)N[C@H]1[C@@]3(C)CCNC(=O)[C@@H](C)[C@@H]3CC[C@@]12C`: the growth was 99.2% with NCI-H23 lung; 98.3% in the assay on NCI-H322M lung; 106% in the assay on HOP-62 NSCLC; 109% in the assay with NCI-H460 lung; 106% with HOP-92 NSCLC; 96.6% with NCI-H522 lung. Further, the growth was 106% in the assay with A549/ATCC NSCLC; 96.2% in the assay with 786-0 renal; 109% in the assay with COLO 205 colon; 107% with DU-145 prostate; 101% in the assay with K-562 leukemia; 101% in the assay with MALME-3M melanoma. The growth with MDA-MB-231 breast was 102%; in the assay on RXF 393 renal, 112%; in the assay with SF-268 CNS it was 101%; in the assay with SF-295 CNS, 101%; in the assay on SF-539 CNS, 103%; in the assay on UACC-257 melanoma, 104%. The growth in the assay with M14 melanoma is 98.5%; with HCT-15 colon it was 106%.
On to `O=NN(Cc1cccnc1)C(=O)NC1CCCCC1`, for which the growth in the assay on NCI-H23 lung was 111%; with NCI-H322M lung, 106%; in the assay on HOP-62 NSCLC, 107%; in the assay with NCI-H460 lung it was 109%; with HOP-92 NSCLC it was 82.3%; in the assay with NCI-H522 lung, 90.5%. For the same compound, the growth in the assay on A549/ATCC NSCLC is 93.9%; in the assay with 786-0 renal, 108%; with COLO 205 colon it was 111%; in the assay with DU-145 prostate, 116%; in the assay on K-562 leukemia it was 101%; with MALME-3M melanoma it was 102%. In addition, the growth with MDA-MB-231 breast was 127%; with RXF 393 renal it was 102%; with SF-268 CNS, 106%; in the assay with SF-295 CNS, 80.7%; in the assay with SF-539 CNS, 96.2%; in the assay with UACC-257 melanoma it was 92.5%. The growth in the assay on M14 melanoma is 107%; in the assay with HCT-15 colon it was 108%.
As for `O=NN(C(=O)NC1CCC(C(=O)O)CC1)C1CCC(C(=O)O)CC1` (stereo not given), the growth in the assay on NCI-H23 lung is 106%; in the assay on NCI-H322M lung, 107%; with HOP-62 NSCLC it was 104%; in the assay with NCI-H460 lung it was 107%; in the assay with HOP-92 NSCLC, 98.8%; in the assay on NCI-H522 lung, 98.7%. The growth in the assay on A549/ATCC NSCLC was 106%; in the assay on 786-0 renal, 107%; in the assay on COLO 205 colon, 115%; in the assay with DU-145 prostate, 112%; in the assay on K-562 leukemia it was 95%; in the assay on MALME-3M melanoma it was 104%. Further, the growth with MDA-MB-231 breast was 103%; in the assay with RXF 393 renal, 106%; in the assay on SF-268 CNS, 107%; in the assay with SF-295 CNS it was 107%; in the assay with SF-539 CNS, 103%; in the assay with UACC-257 melanoma, 96.7%. Moreover, the growth in the assay on M14 melanoma was 104%; in the assay with HCT-15 colon it was 96.3%.
In the case of `Cc1cc2c(c(C)c1Cl)C(=O)/C(=C/c1cccc([N+](=O)[O-])c1)O2`, the growth is 90.3% in the assay on NCI-H23 lung; 98.7% in the assay on NCI-H322M lung; 107% with HOP-62 NSCLC; 101% in the assay with NCI-H460 lung; 114% with HOP-92 NSCLC; 80.6% with NCI-H522 lung. In addition, the growth with A549/ATCC NSCLC is 89.6%; in the assay on 786-0 renal it was 101%; in the assay with COLO 205 colon it was 123%; in the assay on DU-145 prostate it was 104%; with K-562 leukemia it was 99.9%; in the assay on MALME-3M melanoma it was 97.1%. In addition, the growth with MDA-MB-231 breast was 92.7%; in the assay with RXF 393 renal, 107%; in the assay on SF-268 CNS it was 100%; in the assay on SF-295 CNS it was 95.1%; in the assay on SF-539 CNS, 95%; in the assay on UACC-257 melanoma it was 88.2%. The growth in the assay on M14 melanoma was 98.9%; in the assay with HCT-15 colon, 99.7%.
